# Measured values reported in PubChem BioAssay AID525 (The Scripps Research Institute Molecular Screening Center, 2006).
# The campaign covered roughly 65,000 compounds. About 360 (0.55%) were called active.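 How the source made its calls: active means inhibition above the mean inhibition of all tested compounds plus 3 SD (cut at about 48% in these data); inactive means the rest.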 The sample as a whole holds a higher share of actives than the screen did.
# Target: Steroidogenic factor 1 (Homo sapiens) (UniProt Q13285)
# Assay: suppressors of SF-1 driven luciferase transcription – cell-based, CHO-K1, Gal4-SF-1 LBD, luciferase luminescence, primary screen (AID 525);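 further: 0% = SF-1 transfected cells with DMSO and 100% = mock-transfected cells lacking SF-1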
# Settings: CHO-K1 Gal4-SF-1 LBD luciferase reporter; at 10 µM; stronger effect = higher value
# Sequence of Steroidogenic factor 1 (Homo sapiens) (Q13285 whole entry, looked up, the tested form may be a part): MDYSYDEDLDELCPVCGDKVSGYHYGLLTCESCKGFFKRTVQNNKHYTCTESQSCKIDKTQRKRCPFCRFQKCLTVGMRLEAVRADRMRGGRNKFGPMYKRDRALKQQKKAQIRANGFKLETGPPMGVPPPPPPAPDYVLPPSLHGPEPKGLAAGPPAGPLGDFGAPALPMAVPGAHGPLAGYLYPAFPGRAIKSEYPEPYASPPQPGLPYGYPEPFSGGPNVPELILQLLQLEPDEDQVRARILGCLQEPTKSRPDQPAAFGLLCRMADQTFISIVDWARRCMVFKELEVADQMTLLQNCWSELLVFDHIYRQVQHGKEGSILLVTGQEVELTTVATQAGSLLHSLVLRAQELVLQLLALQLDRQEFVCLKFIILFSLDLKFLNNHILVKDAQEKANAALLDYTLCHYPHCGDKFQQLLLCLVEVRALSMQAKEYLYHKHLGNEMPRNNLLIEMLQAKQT
row,Structure (SMILES),inhibition
1,CCCCCN(C(=O)NC(=O)Nc1ccccc1OC)S(C)(=O)=O,-5.9% (inactive)
2,CCCOc1ccccc1C(=O)NCCCC(=O)O,-3.2% (inactive)
3,Fc1ccc2[nH]c3c(N4CCSCC4)ncnc3c2c1,58.1% (active)
4,O=C(Nc1ccc(-c2nnc(-c3ccccc3)o2)cc1)C1CCCO1 (stereo not given),-65.9% (inactive)
5,COC(=O)c1sc(NC(=O)c2csc3c2CCCC3)nc1C,-50.9% (inactive)
6,c1cc(-n2cnnn2)ccc1NC1=NCCC1,9.1% (inactive)
7,Cc1cccc(NC(=O)c2ccc3ccccc3n2)n1,-98.6% (inactive)
8,COc1ccc(CC(=O)Nc2ccc(-c3nnc(-c4ccccc4)o3)cc2)cc1,59.5% (active)
9,CCOC(=O)c1sc(N(Cc2ccccc2)C(=O)CN2C(=O)CN(C)C2=O)nc1C,3.4% (inactive)
10,Cc1noc(COc2ccccc2OCC(O)CNC(C)(C)C)n1 (stereo not given),0.5% (inactive)
11,CCOC(=O)Cc1csc(NC(=O)C(C)(C)C)n1,-20.2% (inactive)
12,C=C(C)CSc1nc(N)c2c3c(sc2n1)CCC3,-51.4% (inactive)
13,Cc1cc(/C=N/n2cnnc2)c(C)n1-c1ccc2ncccc2c1,2.6% (inactive)
14,CCC(=O)Nc1cccc(NC(=O)CSc2nnc(-c3ccc(NS(C)(=O)=O)cc3)n2C)c1,-2.4% (inactive)
15,O=C(Nc1ccc(Cl)cc1)c1ccsn1,-73.5% (inactive)
16,O=C(Nc1ccc(Cl)cn1)c1cnn2cccnc12,-63.8% (inactive)
17,O=C(OC1CCOC1=O)c1ccc(-c2nc3ccccc3s2)s1 (stereo not given),59.9% (active)
18,CC(=O)c1c(N2CCOCC2)nc(=S)n(Cc2ccccc2)c1C,4.9% (inactive)
19,CC1CN(C2CCCCC2)c2nc3c(c(=O)n(C)c(=O)n3C)n2C1 (stereo not given),-1.7% (inactive)
20,CC[C@]1(O)CC2CN(CCc3c([nH]c4ccccc34)[C@@](C(=O)OC)(c3cc4c(cc3OC)N(C=O)[C@H]3[C@@](O)(C(=O)OC)[C@H](OC(C)=O)[C@]5(CC)C=CCN6CC[C@]43[C@@H]65)C2)C1 (stereo not given in full),73.8% (active)
21,O=C(NCCCN1CCN(C2CCCCC2)CC1)Nc1ccccc1C(F)(F)F,-13.5% (inactive)
22,O=C(CSCc1cccs1)N1CCCC1,-60.5% (inactive)
23,COc1ccc(NC(=O)Nc2cccc3cccnc23)cc1,-65.5% (inactive)
24,COCc1cc(C)nc(Nc2cc(C)ccc2C)c1C#N,3.4% (inactive)
25,CCOC(=O)N1CCC(Nc2c(NCCN3CCN(c4cccc(Cl)c4)CC3)c(=O)c2=O)CC1,-1.7% (inactive)

row,Structure (SMILES),inhibition
1,CC(C)CNC(=O)c1cc(-c2ccc(Br)cc2)on1,-52.5% (inactive)
2,N#Cc1ccc(OCCN2C(=O)NC3(CCSC3)C2=O)cc1 (stereo not given),-12.8% (inactive)
3,Nc1ccc(-c2nnc(-c3ccc(-c4ccccc4)cc3)o2)cc1,-55.2% (inactive)
4,C/C(=N\O)C1(C)N(O)C(C)(C)C(c2ccc(Br)cc2)=[N+]1[O-] (stereo not given),8.5% (inactive)
5,CC(C)OCCCNc1ncnc2c1[nH]c1ccc(F)cc12,84.1% (active)
6,CCCCOc1ccc(-c2nnc(-c3ccco3)o2)cc1,-23.7% (inactive)
7,CCCCCCOC(=O)NCC(O)c1ccccc1 (stereo not given),-52.5% (inactive)
8,O=C(NCc1cn2ccsc2n1)Nc1ccc(Cl)cc1,1.7% (inactive)
9,CCCC(CCC(=O)OC)(C(=O)OCC)c1csc(N)n1 (stereo not given),-13.3% (inactive)
10,O=C(CSc1nnc(-c2c[nH]c3ccccc23)n1-c1ccc(F)cc1)NCc1ccco1,-15.6% (inactive)
11,COC(=O)c1c(NC(=O)c2cccs2)sc2c1CCCC2,-28.2% (inactive)
12,COc1ccc(N2CCN(CCNC(=O)CCN3C(=O)COc4ccccc43)CC2)cc1,11.5% (inactive)
13,O=C(Nc1ccccc1F)c1cc(S(=O)(=O)N2CCCCC2)cs1,4.9% (inactive)
14,Cc1ccc(C(=O)Nc2nnc(-c3cccs3)s2)cc1C,-80.9% (inactive)
15,CCN(CC)c1ccc(C(=O)OCC(=O)c2ccco2)cc1,-53.6% (inactive)
16,O=C1CCC(Cc2ccccc2)N1 (stereo not given),7.6% (inactive)
17,CC(C)C(=O)Nc1cccc(C(=O)Nc2ccc3c(c2)OCO3)c1,-55% (inactive)
18,COc1ccccc1NC(=O)CSc1nnc(Cc2cccn2C)n1-c1ccc(F)cc1,16.2% (inactive)
19,CCCCOC(=O)c1[nH]c(C)c(C(=O)OC)c1C,-77.7% (inactive)
20,O=C(NCc1ccccc1)C1C(=O)N(Cc2ccccc2)C(=O)C1C1(O)CCCC1 (stereo not given),4.4% (inactive)
21,COc1ccc2c(c1)CCc1c(C(=O)N3CCCC3)noc1-2,-55.3% (inactive)
22,c1ccc(CSc2nnc(-c3ccco3)n2Cc2ccccc2)cc1,-76% (inactive)
23,COc1ccc(C2=NOC(C(=O)NCc3ccco3)C2)cc1OC (stereo not given),-23.3% (inactive)
24,CCOC(=O)C1=C(C)NC(C)=C(C(=O)OCC)C1c1ccccn1,6.7% (inactive)
25,Fc1ccc2nc(Nc3nc4c(s3)CCCC4)sc2c1,-90% (inactive)

row,Structure (SMILES),inhibition
1,Cn1c(-c2ccco2)nc2cc3ccccc3cc21,54.3% (active)
2,O=C(Nc1cccc(Cl)c1)OCc1ccccn1,-33.6% (inactive)
3,COc1ccc(N2CC(C)Cn3c2nc2c3c(=O)n(Cc3ccccc3F)c(=O)n2C)c(OC)c1 (stereo not given),-2.3% (inactive)
4,CC1CCCCN1S(=O)(=O)c1ccc(C(=O)Nc2nnc(-c3cccs3)o2)cc1 (stereo not given),49.4% (active)
5,O=C(COc1ncnc2ccccc12)NC(=O)NCc1ccccc1,2.4% (inactive)
6,CC(Oc1ccc(Cl)cc1)C(=O)Nc1ncccn1 (stereo not given),16% (inactive)
7,COc1ccc(-c2nc(-c3ccccc3)no2)c(OC)c1,82.9% (active)
8,C=CCN(c1ccc(C(N)=O)cc1)S(C)(=O)=O,-14.5% (inactive)
9,CC[C@H]1CN2CCc3cc(OC)c(OC)cc3[C@@H]2C[C@@H]1C[C@H]1NCCc2cc(OC)c(OC)cc21,96% (active)
10,O=C(NCc1ccccn1)Nc1ccc(F)cc1,-14.7% (inactive)
11,COC(=O)c1ccc(NC(=O)C(C)N2C(=O)c3ccccc3C2=O)cc1 (stereo not given),-11.5% (inactive)
12,COC(=O)c1ccc(NC(=O)c2ccco2)cc1,-85.3% (inactive)
13,NC(=O)C1CC=CCC1C(=O)OCC(Cl)=C(Cl)Cl (stereo not given),38.2% (inactive)
14,Cc1ccc(-c2nnc(SC(C)C#N)n2N)cc1 (stereo not given),-9.5% (inactive)
15,CC1CCCN(Cc2nc3c(c(=O)n(C)c(=O)n3C)n2CC(=O)c2ccccc2)C1 (stereo not given),-26.7% (inactive)
16,Cc1[nH]c2ccc(S(N)(=O)=O)cc2c1C,-22.2% (inactive)
17,O=C(CN1C(=O)COc2ccccc21)NCCN1CCc2ccccc2C1,1.3% (inactive)
18,O=C(NCCN1C(=O)C2C3C=CC(C3)C2C1=O)Nc1ccccn1 (stereo not given),-7.6% (inactive)
19,CN(C(=O)c1ccccn1)c1nnc(-c2ccccn2)s1,-56.6% (inactive)
20,Cc1cccc(NC(=O)CSC(N)=O)c1C,9.5% (inactive)
21,O=S(=O)(Nc1ccc2nc(-c3ccco3)[nH]c2c1)c1ccccc1,-53.5% (inactive)
22,Cc1cc(NC(=O)CCC(=O)N(c2ccccc2)C(C(=O)NC2CCCC2)c2ccncc2)no1 (stereo not given),-9.4% (inactive)
23,COc1cccc2sc(Nc3nc(C)c(C(C)=O)s3)nc12,-109% (inactive)
24,O=C(c1cccc(C(=O)N2CCN(c3ccc(F)cc3)CC2)c1)N1CCN(c2ccc(F)cc2)CC1,6.4% (inactive)
25,CCCOC(=O)Nc1ccccc1C(N)=O,-2.2% (inactive)

row,Structure (SMILES),inhibition
1,COC(=O)c1cc(C(=O)CSc2nc(C)cc(C)n2)ccc1O,11.2% (inactive)
2,Nc1ncc(-c2cc3ccccc3oc2=O)s1,-79.3% (inactive)
3,COc1cccc(CN2C(=O)CCC2(C)C(=O)NC2CCCCCC2)c1 (stereo not given),-6.9% (inactive)
4,CC(C)(CNCC(O)c1ccccc1)N1CCOCC1 (stereo not given),-12.6% (inactive)
5,Cn1c(NC(=O)c2ccco2)c(-c2ccccc2Cl)c(=O)c2ccccc21,-7.6% (inactive)
6,COc1ccc(N2C(=O)C3CCCN3C2c2cc(OC)c(OC)cc2OC)cc1 (stereo not given),2.8% (inactive)
7,COc1ccc(CCNC(=O)CN2CCC(n3nnc4cc(F)ccc43)CC2)cc1OC,-4.4% (inactive)
8,CCC(C(=O)NC1CCCC1)N(C(=O)c1snc(C(N)=O)c1N)c1ccc2c(c1)OCCO2 (stereo not given),-2.2% (inactive)
9,COc1cc2cc(CN(CCN3CCCC3)C(=O)Nc3ccccc3Cl)c(=O)[nH]c2cc1OC,8.5% (inactive)
10,COCc1cc(C)nc(SCC(=O)Nc2cccc(C)c2)c1C#N,2.8% (inactive)
11,CCN(c1ccccc1)S(=O)(=O)c1ccc(N)cc1,-8.5% (inactive)
12,Cc1nnc(SCC(=O)NCc2cccs2)[nH]c1=O,13.6% (inactive)
13,CC1CN(c2cc(=O)n(Cc3ccc(F)cc3)c(=O)[nH]2)CC(C)O1 (stereo not given),-7.1% (inactive)
14,O=S(=O)(c1cccs1)N1CCc2ccccc2C1,12.2% (inactive)
15,Brc1cccc(-c2nnc3n2CCC3)c1,3.8% (inactive)
16,CN(C)c1ccc(CNC23CN4CN(CN(C4)C2)C3)cc1,14.1% (inactive)
17,CS(=O)(=O)c1ccc2nc(NC(=O)CN3CCCCCC3)sc2c1,3.7% (inactive)
18,N#CCCN1CCN(S(=O)(=O)c2ccc(S(=O)(=O)N3CCCC3)cc2)CC1,18% (inactive)
19,CCc1ccc2oc(-c3ccc(N)cc3)nc2c1,50.8% (active)
20,Cc1cc(NC(=O)c2cc(-c3cccs3)on2)nn1Cc1ccc(Cl)cc1,2.7% (inactive)
21,CC(=O)c1c(N2CCOCC2)nc(=S)n(-c2cc(C)ccc2C)c1C,-0.4% (inactive)
22,CN(c1ccc(C(=O)NCCC2=CCCCC2)cc1)S(C)(=O)=O,-55.4% (inactive)
23,Cn1nnc2cc(C(=O)NCCC3=CCCCC3)ccc21,-49.9% (inactive)
24,COc1cc(Cl)c(C)cc1NC(=O)CSc1nnc(-c2cccnc2)n1Cc1ccco1,-10.6% (inactive)
25,CCOc1cc(S(=O)(=O)NC2CC(C)(C)NC(C)(C)C2)ccc1F,-4.6% (inactive)
